# Experimental data taken from PubChem BioAssay (NCI).
# Where “and” joins values, the source holds several entries; their conditions need not be identical. Equal entries are not always repeated. This is part of a sample that, as a whole, favours compounds with a hit. Of some 83,000 tested, about 20% had one in any assay.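 96-well plates, one dose, 48 hours. Percent growth reported; active if below 10.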 Unmarked numbers belong to inactive results. Calls of active or inactive are those of the source.
# Test system: HCT-116 colon
# Assay: NCI-60 one-dose screen, 48 h (100 = growth as untreated, 0 = no growth, -100 = all killed)
# Conditions: 10 µM unless noted
row,SMILES,growth
1,CN(C)CCOc1ccc2c(c1)C(=O)/C(=C\c1ncc([N+](=O)[O-])n1C)C2,-5.59% (active)
2,CN(C)c1ccc(C(=C2C=CC(=[N+](C)C)C=C2)c2ccc(N(C)C)cc2)cc1 (tested in a mixture with another compound),-76% (active)
3,O=C1C=CC(=O)N1C1c2ccccc2-c2ccccc21,97.9%
4,O=C1NC(=O)/C(=C/C=C/c2ccccc2)S1,31.7%
5,CCCCCC(CCCCC)C(=O)O,109%
6,CC1(C)CC([P+](c2ccccc2)(c2ccccc2)c2ccccc2)=NN1,16.6%
7,CCCCCCCCCCCCCCCC[N+](C)(CCO)Cc1cnc[nH]1 (stereo unspecified),-51% (active)

# Test system: HCC-2998 colon
# Assay: as above
# Conditions: 10 µM unless noted
row,SMILES,growth
1,O=C1c2ccccc2C(=O)N1c1ccccc1,102%
2,CCC(CCCN(CC)CCc1ccccc1)OC(=O)c1cc(OC)c(OC)c(OC)c1 (stereo unspecified),96.4%
3,O=C1c2cccnc2-c2nccc3c2c1nc1cc(Br)ccc13,-100% (active) and -82.7% (active)
4,CNc1ccc(N)cc1,100%
5,Cc1c2ccccc2c(C)c2c1ccc1ccccc12,104%
6,O=[N+]([O-])c1ccc(N=Nc2ccc(O)cc2O)cc1,31.6%
7,N#CSCc1ccc(CSC#N)c(Cl)c1,102%
8,COc1ccccc1/C=C\C(=O)c1ccccc1,97%
9,CN(C)c1ccc(C(=C2C=CC(=[N+](C)C)C=C2)c2ccc(N(C)C)cc2)cc1 (tested in a mixture with another compound),-80.3% (active)
